Reference: PubChem BioAssay (EPA / NIEHS)
The source made the active and inactive calls. The calls were made as follows: active = hit-call score of the fitted dose curve at least 0.9, where 1 is the maximum; inactive = score below 0.9.

Read-out: CYP4A11 (gene 1579)
Experiment: LTEA_HepaRG_CYP4A11: Life Technologies and Expression Analysis (LTEA) Assay for CYP4A11 using HepaRG (AID 2283486)
Settings: mRNA level, 48 h; actives raise or lower the signal
Procedure: LTEA_HepaRG is a cell based, multiplexed-readout assay that uses HepaRG, a human liver cell line, with measurements taken at 48 hours after chemical dosing on a 96-well plate.LTEA_HepaRG_CYP4A11 is one of 102 assay component(s) measured in the LTEA HepaRG cell culture assay. It is a marker of NR mediated metabolism.Data from the assay component LTEA_HepaRG_CYP4A11 was analyzed into 1 endpoint. This assay endpoint, LTEA_HepaRG_CYP4A11, was analyzed with bidirectional fitting relative to DMSO as the negative control and baseline of activity. Using a type of inducible reporter, measures of mRNA induction for gain or loss-of-signal activity can be used to understand regulation of transcription factor activity. To generalize the intended target to other relatable targets, this assay endpoint is annotated to the cyp intended target family, where the subfamily is xenobiotic metabolism.
A total of 1060 chemcials from the ToxCast library were tested in eight-point concentration-response experiments. Cell culture and cytotoxicity assays were conducted at Thermo Fisher Scientific's Custom Services facility (Madison, WI). A single lot of human HepaRG cells (Thermo Fisher Scientific, Frederick, MD) was used for the cell culture experiments. 96-well format collagen type I coated plates of human HepaRG cells were prepared using established methods. Briefly, cryopreserved HepaRG cells were thawed, plated at a density of approximately 100,000 cells/well in HepaRG Thaw, Plate, and General Purpose media (HPRG770, Thermo Fisher Scientific), and incubated for 48 hours. 0.5% DMSO was selected as vehicle control to balance the requisite need of DMSO in HepaRG cultures to maintain differentiation (for example, baseline metabolism, proportions of hepatocytes vs. cholangiocytes), while enabling further hepatic receptor pathway activation (for example, PXR and CAR) in response to chemical exposure. 48 hours after plating, the culture medium was replaced with HepaRG Serum-Free Incudtion Media. Cells were exposed to each test chemical in duplicate and maintained in CO2 incubators for another 48 hours. Chemical plates were thawed to room temperature and 200x concentrations of treatment groups were prepared. 8-point conentration-reponse curves were made with the highest exposure at 100 uM, followed by half-log dilutions, all in 0.5% DMSO. Each test plate contained variouse controls, induction positive controls (1mM phenobarbital), cytotoxicity positive controls ([…] aflatoxin B1), vehicle controls (0.5% DMSO), and total lysis controls (0.5% DMSO). Cell morphology images were taken using an Essen IncuCyte FLR automated microscope, with six 96-well plates imaged in about 24 minutes. Images were captured and exported and JPEG files. Spent culture media was transfered to black-well plates for the LDH assay, and remaining media was sorted at -80 C for later use. Cells were treated with RLT buffer and frozen until shipped for gene expression analysis. Total RNA was isolated from the cell suspension in 75 uL of Buffer RLT (Qiagen, Germantown, MD 20874) by Quintiles/Expression Analysis (Durham, NC) using a custom isolation procedure. Total RNA from each plate well was transferred to a preamplification plate. Fluidigm's 96.96 Dynamic ArrayTM (Fluidigm, Amsterdam, the Netherlands) technology was used for gene expression analyses by quantitative reverse transcription polymerase chain reaction (qRT-PCR, performed by Quintiles/Expression Analysis, Durham, NC)89. Standard TaqManTM Assays (Applied Biosystems/ThermoFisher Scientific, Foster City, CA) were used to assess the expression of 93 genes selected based on their selectivity and sensitivity to important hepatic receptors known to be modulated by environmental chemicals; importance in human hepatocyte functionality; and hepatotoxicity. […]

Compound	outcome	AC50
Cc1nc(-c2ccc3c(c2)CCN(CCC2CCC(NC(=O)/C=C/c4ccc(F)cc4)CC2)CC3)no1 (stereo not given)	inactive	
Clc1cc(Cl)c(Cl)cc1Cl	inactive	
Cc1cccc([N+](=O)[O-])c1C	inactive	
Cc1oc(-c2ccccc2)nc1CCOc1cccc2c1ccn2CCC(=O)O		85.9 µM (active)
CCCCOC(=O)CCCCCCCCC(=O)OCCCC	inactive	
CCCCCCCCCCCCCCCCCC(=O)O	inactive	
O=C(OCCCCCOC(=O)c1ccccc1)c1ccccc1		1.94 µM (active)
CNCc1cc(F)ccc1Oc1ccc(Cl)c(Cl)c1		75.5 µM (active)
C1CCC(SSC2CCCCC2)CC1	inactive	
Cc1cccc(Nc2cc(Cl)nc(SCC(=O)O)n2)c1C		4.63 µM (active)
COCCOCCOC	inactive	
O=C(O)Cc1ccccc1Nc1c(Cl)cccc1Cl	inactive	
CCCCN(CCCC)CCCC	inactive	
CN1CCN(Cc2cc(-c3ccc4[nH]c(=O)oc4c3)co2)[C@@H](c2ccc(F)cc2)C1		78.5 µM (active)
COc1ccc(S(=O)(=O)N2C(=O)[C@@](c3ccccc3OC)(N3C[C@H](O)C[C@H]3C(=O)N(C)C)c3cc(Cl)ccc32)c(OC)c1		26.6 µM (active)
Cc1ccc2ncccc2c1	inactive	
OC[C@@H](O)[C@@H](O)[C@H](O)[C@H](O)CO	inactive	
COc1cc(S(=O)(=O)O)c(C)cc1N=Nc1c(O)ccc2cc(S(=O)(=O)O)ccc12	inactive	
CCCCCCCCCCCC(=O)OC	inactive	
CCOC(=O)CCC(=O)OCC	inactive	

Compound	outcome	AC50
COc1ccc(C)cc1N	inactive	
Cc1cccc(C)c1O	inactive	
CCCCCCCCCCO	inactive	
c1cc(-c2ccncc2)ccn1	inactive	
CCNc1cccc(C)c1	inactive	
CCCCCCC(=O)OCC	inactive	
CCCCCCCCCCC	inactive	
CCCc1cc(=O)[nH]c(=S)[nH]1	inactive	
CC1(C)NC(=O)NC1=O	inactive	
CCCCCCCC=O	inactive	
O=C(N[C@@H](Cc1ccccc1)[C@@H](O)C(=O)N1C[C@@H](O)[C@@H](O)C1)c1cc2cc(Cl)ccc2[nH]1		89.9 µM (active)
CC1(C)CC(N=C=O)CC(C)(CN=C=O)C1 (stereo not given)	inactive	
CC=Cc1ccc(O)c(OC)c1	inactive	
Oc1ccc2ccccc2c1N=Nc1ccccc1		27.1 µM (active)
CCOC(=O)C(C)(C)Oc1ccc(Cl)cc1		27.6 µM (active)
CN1CCCC1=O	inactive	
CCCCCCCCCCCCCCCC	inactive	
NS(=O)(=O)c1cc2c(cc1Cl)NCNS2(=O)=O	inactive	
O=[N+]([O-])C(CO)(CO)CO	inactive	
CC(=O)C(C)=CC1C(C)=CCCC1(C)C (stereo not given)	inactive	
